Results filed as inconclusive are left out. Activity calls are given as the source filed them. Unless noted, calls come from the whole dose curve; as a rule, active = well fitted curve in the direction sought with a large enough effect; inconclusive = small, poorly fitted or top-dose-only effect, or another doubt; inactive = no such curve, though single readings can be large; an effect the other way counts as inactive or inconclusive.

These results are taken from PubChem BioAssay (NCATS).

The target in assay [1] is Lysosomal acid glucosylceramidase (Homo sapiens) (UniProt P04062). In words: Glucocerebrosidase-p2 (AID 348; in the data active = potency below about 10 µM; note: potency is the fitted concentration of half-maximal effect). The following applies: purified GBA, blue fluorogenic substrate, 40 min. The essentials:
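Compounds titrated from 0.6 nM upwards against 0.2 nM enzyme in pH 5.9 citric acid/KH2PO4, taurocholate, tween-20; blue fluorogenic substrate 80 uM, 40 min room temperature, stopped and read Ex 365/Em 440 for AC50.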

Assay [2] can be described thus: AP1 Signaling Pathway (AID 357; active = well fitted curve in either direction with a large enough effect, not every such curve was filed as active;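 note: ME-180 reporter cells stimulated with EGF at its EC50 level; % is set by controls: 0 for no effect and ±100 for the full control effect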). Conditions: ME-180 AP-1-bla reporter, EGF-induced, beta-lactamase ratio, 5 h; at 7.69 µM (top of the series) unless noted. The essentials: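 AP-1-bla ME-180 cells, Opti-MEM + 0.5% dialyzed FBS, plated overnight 37 °C. Cpd titration + EC50 EGF, 5 h 37 °C. CCF4 2.5 h RT; ex 405, em 460/530 ratio → %activity, AC50.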
Assay [3] in a line: NFAT Signaling Pathway (AID 444; active = well fitted curve in either direction with a large enough effect, not every such curve was filed as active;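 note: carbachol stimulus at about its EC50 of 1 µM final; % is set by controls: 0 for no effect and ±100 for the full control effect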). Conditions: Jurkat NFAT-bla M1, carbachol, beta-lactamase ratio, 5 h; at 7.69 µM (top of the series) unless noted. The essentials: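 Jurkat cells carrying an NFAT-driven β-lactamase reporter and co-transfected muscarinic M1 receptor were treated with compound plus carbachol (1 uM final, an EC50 level) for 5 h at 37 °C. CCF4 loading followed for 1 h at RT; 460/530 nm ratio gave %activity.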

Assay [4] is described as follows: Stat Signaling Pathway (AID 446; active = well fitted curve in either direction with a large enough effect, not every such curve was filed as active;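 note: ME-180 cervical cancer cells given 40 pM IL-6 alongside compound; SIE-controlled beta-lactamase reporter measured as 460/530 nm FRET emission ratio; % is set by controls: 0 for no effect and ±100 for the full control effect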). The following applies: ME-180 (cervical carcinoma) SIE beta-lactamase reporter, IL-6 stimulated, 5 h; at 7.69 µM (top of the series) unless noted. The gist of the method:
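ME-180 cells carrying a SIE-driven beta-lactamase reporter are stimulated with 40 pM IL-6 for 5 h at 37C in the presence of compound. The 460/530 nm FRET substrate ratio is read after 2.5 h at RT. Data are normalised to 300 pM IL-6 and to 125 nM JAK inhibitor controls.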

For assay [5], the target named is Glucocorticoid receptor (Homo sapiens) (UniProt P04150). In words: GR-GFP Redistribution (AID 450;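 active = compounds whose dose series gives a full or clear partial fitted curve of increased nuclear translocation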; note: potency is the fitted concentration of half-maximal effect). Conditions: U2OS GR-GFP nuclear translocation, laser cytometry, 2 h.
Assay [6] shares this target. Kind of assay: GR-EFC Redistribution (AID 451; calls by dose curve; note: potency is the fitted concentration of half-maximal effect). Conditions: CHO-K1 GR-EFC translocation, beta-gal luminescence, 2 h. The gist of the method:
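CHO-K1 cells stably expressing nuclear-localized β-gal enzyme acceptor and GR fused C-terminally to the enzyme donor fragment; ligand-driven nuclear translocation restores β-gal by complementation. Compounds titrated up to 46 uM final, 2 h at 37 °C; luminescence read.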

For assay [7], the target named is Mitogen-activated protein kinase 10 (Mus musculus) (UniProt Q61831). Kind of assay: JNK3 AlphaScreen Assay (AID 530; active = well fitted curve in either direction with a large enough effect, not every such curve was filed as active;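 note: kinase came from lysate of stimulated human HepG2 cells; signal reports phosphorylation of biotinylated GST-cJun 1-79 at Ser73 with 10 µM ATP; % is set by controls: 0 for no effect and ±100 for the full control effect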). The essentials: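 Inhibitors reduce antibody binding to phosphorylated biotin-cJun, lowering AlphaScreen luminescence. Lysates from HepG2 cells pre-activated by IL-1beta plus TNF-alpha supplied JNK3; compounds were titrated.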
(In general: Bead proximity is the source of the signal in Alpha formats.)

In assay [8] the target is 3',5'-cyclic-AMP phosphodiesterase 4B (Homo sapiens) (UniProt Q07343). In words: qHTS Assay for Inhibitors of PDE-IV (AID 607; active = well fitted activation curve with a large enough effect in the main read-out, with a control signal flat, not every such curve was filed as active; note: % of control where 0% means no effect). The gist of the method: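 HEK293 ACTOne cells with CNG channel (1000/well), endogenous PDE4; membrane potential dye, compounds up to 22.9 uM final. Fluorescence Ex 535/Em 590; RO 20-1724 (100 uM final) as reference.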
Background: qHTS replaces the single test concentration by a dilution series.

Assay [9] deals with Dual specificity protein kinase CLK4 (Homo sapiens) (UniProt Q9HAZ1). In words: qHTS Assay for Inhibitors of CDC-like Kinase 4 (Kinase-Glo Assay) (AID 1770). Note: % is set by controls: 0 for no effect and ±100 for the full control effect; nearly all actives have a fitted effect of over 65% in size. The essentials:
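Substrate mix (RS peptide 100 uM, ATP 1 uM) dispensed, compound pinned in, then Clk4 added to 25 nM final. Incubated 4.5 h at RT; Kinase-Glo reagent added, luminescence read after 5 min.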

The target is the same in assay [10]. In words: qHTS Assay for Inhibitors of CDC-like Kinase 4 (ADP-FP Assay) (AID 1795).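 Note: recombinant human CLK4 phosphorylating RS repeat peptide at 1 µM ATP; % is set by controls: 0 for no effect and ±100 for the full control effect; nearly all actives have a fitted effect of over 60% in size.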 The essentials: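 Clk4 6.25 nM; RS peptide 100 uM; ATP 1 uM; 25 mM Tris pH 7.5, 10 mM MgCl2; 1 h reaction. ADP detected via antibody/orange tracer FP displacement; TG003 positive control.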
Assay [11] can be described thus: Primary qHTS for small molecule stabilizers of the endoplasmic reticulum resident proteome: Secreted ER Calcium Modulated Protein (SERCaMP) assay (AID 1508630). Note: % is set by controls: 0 for no effect and ±100 for the full control effect. The essentials: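 GLuc-SERCaMP-expressing SH-SY5Y cells, pretreated 16 h with compound, are challenged with thapsigargin to empty ER calcium stores; after 4 h, coelenterazine is added directly to the medium and luminescence is imaged.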

The target of assay [12] is Rap guanine nucleotide exchange factor 3 (Homo sapiens) (UniProt O95398). In words: Confirmatory qHTS for antagonist of cAMP-regulated guanine nucleotide exchange factor 3 (EPAC1) (AID 1645880).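 Note: plate controls were DMSO only for no effect and full effect of the ATA control for full effect; nearly all actives have a fitted effect of over 55% in size.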 The essentials:
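Nucleotide exchange uses 100 nM EPAC1, 250 nM RAP1B-BODIPY-GDP and 50 uM GDP, with compounds in a concentration-titration series. After 5 min at room temperature, fluorescence (480 nm ex/540 nm em) is read every 5 min for 30 min. Data are normalized to control ATA and DMSO.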

Assay [13] has the same target. In words: Confirmatory qHTS for agonist of cAMP-regulated guanine nucleotide exchange factor 3 (EPAC1) (AID 1645881).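 Note: EPAC1 catalysed release of BODIPY-GDP from Rap1B seen as fluorescence loss; 100% = effect of cAMP agonist control; nearly all actives have a fitted effect of over 75% in size.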
Assay [14] concerns the target Rap guanine nucleotide exchange factor 4 (Homo sapiens) (UniProt Q8WZA2). In words: Confirmatory qHTS for agonist of cAMP-regulated guanine nucleotide exchange factor 4 (EPAC2) (AID 1645884).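 Note: nucleotide exchange releases bodipy-GDP from Rap1 and this lowers its fluorescence; % is set by controls: 0 for no effect and ±100 for the full control effect; nearly all actives have a fitted effect of over 65% in size.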
For assay [15] the target is unchanged. In words: Confirmatory qHTS for antagonist of cAMP-regulated guanine nucleotide exchange factor 4 (EPAC2) (AID 1645885). Note: % is set by controls: 0 for no effect and ±100 for the full control effect; nearly all actives have a fitted effect of over 25% in size.
For assay [16], the target named is Cytochrome P450 1A2 (Homo sapiens) (UniProt P05177). Kind of assay: p450-cyp1a2 (AID 410; calls by dose curve; note: potency is the fitted concentration of half-maximal effect). The essentials:
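20nM CYP1A2 with 100uM Luciferin-ME (at Km) in 100mM KPO4; compound preincubated 10 min, NADPH regeneration added, 60 min at room temperature. Luciferin quantified by luminescence after detection reagent; normalized to 57 uM furafylline.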

Assay [17] addresses Cytochrome P450 3A4 (Homo sapiens) (UniProt P08684). In words: qHTS Assay for Inhibitors and Substrates of Cytochrome P450 3A4 (AID 884). Note: nearly all actives have a fitted effect of over 50% in size. Note: potency is the fitted concentration of half-maximal effect. The gist of the method:
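20 nM human CYP3A4 with 25 uM Luciferin-PPXE (at KM) in 200 mM KPO4, preincubated 10 min with compound; NADPH regeneration started a 60 min RT reaction. Luciferin detected by luminescence, normalized to 57 uM ketoconazole as full inhibition.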

Assay [18] has the same target. Kind of assay: qHTS Assay for Activators of Cytochrome P450 3A4 (AID 885). Note: nearly all actives have a fitted effect of over 65% in size. Note: potency is the fitted concentration of half-maximal effect. The gist of the method: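 Human CYP3A4 (20 nM) with Luciferin-PPXE at 25 uM (its KM) in 200 mM KPO4; 10 min compound preincubation, then NADPH regeneration and 60 min reaction at RT. Luciferin read by luminescence; normalized to 57 uM ketoconazole full inhibition.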
The nature of assay [19]: qHTS Assay for Lipid Storage Modulators (AID 1519; calls by dose curve). Conditions: Drosophila S3 cells, BODIPY lipid droplet/cell ratio, laser cytometry, cells loaded with oleic acid; for activity change, negative = inhibition: at 57.5 µM (top of the series). The gist of the method: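 Cells seeded at 5,000 per well were treated with compounds over a concentration series and loaded with oleic acid (400 uM, as added). Lipid droplet fluorescence (488 nm excitation, 500-530 nm channel) was read by laser-scanning cytometry and normalized to 20 uM Triacsin C.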

Assay [20] concerns the target Ubiquitin carboxyl-terminal hydrolase 1 (Homo sapiens) (UniProt O94782). In words: Inhibitors of USP1/UAF1: Pilot qHTS (AID 504865). Note: nearly all actives have a fitted effect of over 35% in size. Note: potency is the fitted concentration of half-maximal effect. The essentials: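 In 50mM HEPES pH 7.8 containing 0.5mM EDTA, 1mM TCEP, 0.1 mg/ml BSA and 0.01% Tween-20, 1nM USP1/UAF1 is exposed to compound for 15 min, then Ub-Rho (150nM final) is added and fluorescence is read over time.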
[21] abbreviates: measured here: cell count channel max response.
Where [22] appears, read: measured here: lipid channel max response.

Dual specificity protein kinase CLK4 (Homo sapiens), sequence (Q9HAZ1 whole entry, looked up): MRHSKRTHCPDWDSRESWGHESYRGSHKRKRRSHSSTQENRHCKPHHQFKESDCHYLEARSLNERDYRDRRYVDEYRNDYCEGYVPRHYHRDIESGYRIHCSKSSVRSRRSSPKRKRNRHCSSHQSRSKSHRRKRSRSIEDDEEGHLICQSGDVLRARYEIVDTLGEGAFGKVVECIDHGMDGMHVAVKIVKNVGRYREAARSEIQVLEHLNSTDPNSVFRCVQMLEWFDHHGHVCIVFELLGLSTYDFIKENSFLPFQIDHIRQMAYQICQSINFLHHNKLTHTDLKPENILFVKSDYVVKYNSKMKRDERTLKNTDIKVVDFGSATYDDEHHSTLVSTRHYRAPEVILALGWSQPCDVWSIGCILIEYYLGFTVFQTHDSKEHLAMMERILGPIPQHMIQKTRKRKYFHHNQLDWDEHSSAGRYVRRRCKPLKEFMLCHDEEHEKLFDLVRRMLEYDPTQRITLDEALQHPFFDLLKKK
Cytochrome P450 1A2 (Homo sapiens), sequence (P05177 whole entry, looked up): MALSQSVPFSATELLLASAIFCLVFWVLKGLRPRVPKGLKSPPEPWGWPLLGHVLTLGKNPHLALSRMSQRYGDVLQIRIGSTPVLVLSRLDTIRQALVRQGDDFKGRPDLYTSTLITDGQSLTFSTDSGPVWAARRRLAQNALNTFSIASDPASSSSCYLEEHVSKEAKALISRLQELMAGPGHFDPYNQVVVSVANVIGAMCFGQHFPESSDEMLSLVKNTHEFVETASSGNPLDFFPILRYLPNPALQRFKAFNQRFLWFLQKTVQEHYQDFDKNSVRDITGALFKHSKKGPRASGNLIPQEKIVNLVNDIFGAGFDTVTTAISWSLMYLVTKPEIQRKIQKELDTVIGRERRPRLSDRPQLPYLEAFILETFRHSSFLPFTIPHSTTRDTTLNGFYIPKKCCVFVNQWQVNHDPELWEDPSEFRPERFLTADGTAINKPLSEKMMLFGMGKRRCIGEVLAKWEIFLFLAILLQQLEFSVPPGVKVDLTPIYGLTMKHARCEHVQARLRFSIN
Cytochrome P450 3A4 (Homo sapiens), sequence (P08684 whole entry, looked up): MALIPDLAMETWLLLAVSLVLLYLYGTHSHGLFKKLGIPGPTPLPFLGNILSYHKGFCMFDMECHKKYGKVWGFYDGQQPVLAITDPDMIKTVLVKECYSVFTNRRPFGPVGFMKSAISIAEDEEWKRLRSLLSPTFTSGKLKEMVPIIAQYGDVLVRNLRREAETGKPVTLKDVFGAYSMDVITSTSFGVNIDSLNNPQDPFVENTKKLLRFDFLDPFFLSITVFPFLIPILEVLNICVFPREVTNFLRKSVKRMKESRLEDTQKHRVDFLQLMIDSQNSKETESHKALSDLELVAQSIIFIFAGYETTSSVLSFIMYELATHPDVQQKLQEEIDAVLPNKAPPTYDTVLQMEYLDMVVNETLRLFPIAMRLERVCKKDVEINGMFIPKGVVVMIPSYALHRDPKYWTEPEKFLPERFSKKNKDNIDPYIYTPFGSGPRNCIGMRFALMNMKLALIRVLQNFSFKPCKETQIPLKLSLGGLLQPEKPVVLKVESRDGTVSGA
Glucocorticoid receptor (Homo sapiens), sequence (P04150 whole entry, looked up): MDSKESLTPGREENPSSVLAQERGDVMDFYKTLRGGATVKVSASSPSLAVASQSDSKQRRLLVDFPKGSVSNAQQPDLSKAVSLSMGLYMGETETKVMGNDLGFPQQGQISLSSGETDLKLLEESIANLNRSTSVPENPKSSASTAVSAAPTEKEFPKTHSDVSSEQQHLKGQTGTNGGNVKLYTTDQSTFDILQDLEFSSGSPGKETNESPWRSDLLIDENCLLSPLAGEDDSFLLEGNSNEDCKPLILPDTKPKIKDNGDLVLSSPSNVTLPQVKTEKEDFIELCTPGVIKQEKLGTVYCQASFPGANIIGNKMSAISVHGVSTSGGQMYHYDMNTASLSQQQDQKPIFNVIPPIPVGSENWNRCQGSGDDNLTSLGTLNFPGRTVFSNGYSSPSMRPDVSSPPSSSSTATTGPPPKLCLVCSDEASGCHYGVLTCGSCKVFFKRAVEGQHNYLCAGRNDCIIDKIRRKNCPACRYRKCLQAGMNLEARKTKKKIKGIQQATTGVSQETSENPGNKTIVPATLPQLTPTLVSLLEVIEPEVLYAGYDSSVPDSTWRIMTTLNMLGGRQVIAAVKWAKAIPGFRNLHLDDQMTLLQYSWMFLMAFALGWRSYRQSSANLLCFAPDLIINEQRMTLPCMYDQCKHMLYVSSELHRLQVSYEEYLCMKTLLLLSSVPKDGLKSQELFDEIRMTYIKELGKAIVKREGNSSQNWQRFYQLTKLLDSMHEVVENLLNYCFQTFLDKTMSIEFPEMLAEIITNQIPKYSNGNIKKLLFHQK
Rap guanine nucleotide exchange factor 3 (Homo sapiens), sequence (O95398 whole entry, looked up): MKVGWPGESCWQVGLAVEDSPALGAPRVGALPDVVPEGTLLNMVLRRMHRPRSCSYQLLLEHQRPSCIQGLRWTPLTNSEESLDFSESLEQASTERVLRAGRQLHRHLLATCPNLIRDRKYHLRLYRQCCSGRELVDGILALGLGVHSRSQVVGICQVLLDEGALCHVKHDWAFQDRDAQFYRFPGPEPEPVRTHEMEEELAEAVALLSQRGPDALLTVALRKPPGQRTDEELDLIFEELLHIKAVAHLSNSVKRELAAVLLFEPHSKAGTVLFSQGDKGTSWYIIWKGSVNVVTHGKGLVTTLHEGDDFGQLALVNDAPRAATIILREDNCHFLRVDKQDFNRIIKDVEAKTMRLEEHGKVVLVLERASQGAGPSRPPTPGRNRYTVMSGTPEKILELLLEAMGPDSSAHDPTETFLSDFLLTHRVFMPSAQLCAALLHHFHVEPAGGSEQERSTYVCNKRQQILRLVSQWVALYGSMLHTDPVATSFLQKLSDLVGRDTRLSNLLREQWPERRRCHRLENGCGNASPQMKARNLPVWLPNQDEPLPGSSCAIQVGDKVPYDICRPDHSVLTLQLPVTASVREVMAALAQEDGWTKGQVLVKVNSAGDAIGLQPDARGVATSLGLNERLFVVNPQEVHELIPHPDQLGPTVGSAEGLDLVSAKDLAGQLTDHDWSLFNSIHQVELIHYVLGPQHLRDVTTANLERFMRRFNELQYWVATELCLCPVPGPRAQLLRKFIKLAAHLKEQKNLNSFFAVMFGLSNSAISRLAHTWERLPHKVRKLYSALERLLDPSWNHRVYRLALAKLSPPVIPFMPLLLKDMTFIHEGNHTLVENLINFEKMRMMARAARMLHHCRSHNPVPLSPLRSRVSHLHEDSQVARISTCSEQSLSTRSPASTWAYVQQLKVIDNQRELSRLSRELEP
Rap guanine nucleotide exchange factor 4 (Homo sapiens), sequence (Q8WZA2 whole entry, looked up): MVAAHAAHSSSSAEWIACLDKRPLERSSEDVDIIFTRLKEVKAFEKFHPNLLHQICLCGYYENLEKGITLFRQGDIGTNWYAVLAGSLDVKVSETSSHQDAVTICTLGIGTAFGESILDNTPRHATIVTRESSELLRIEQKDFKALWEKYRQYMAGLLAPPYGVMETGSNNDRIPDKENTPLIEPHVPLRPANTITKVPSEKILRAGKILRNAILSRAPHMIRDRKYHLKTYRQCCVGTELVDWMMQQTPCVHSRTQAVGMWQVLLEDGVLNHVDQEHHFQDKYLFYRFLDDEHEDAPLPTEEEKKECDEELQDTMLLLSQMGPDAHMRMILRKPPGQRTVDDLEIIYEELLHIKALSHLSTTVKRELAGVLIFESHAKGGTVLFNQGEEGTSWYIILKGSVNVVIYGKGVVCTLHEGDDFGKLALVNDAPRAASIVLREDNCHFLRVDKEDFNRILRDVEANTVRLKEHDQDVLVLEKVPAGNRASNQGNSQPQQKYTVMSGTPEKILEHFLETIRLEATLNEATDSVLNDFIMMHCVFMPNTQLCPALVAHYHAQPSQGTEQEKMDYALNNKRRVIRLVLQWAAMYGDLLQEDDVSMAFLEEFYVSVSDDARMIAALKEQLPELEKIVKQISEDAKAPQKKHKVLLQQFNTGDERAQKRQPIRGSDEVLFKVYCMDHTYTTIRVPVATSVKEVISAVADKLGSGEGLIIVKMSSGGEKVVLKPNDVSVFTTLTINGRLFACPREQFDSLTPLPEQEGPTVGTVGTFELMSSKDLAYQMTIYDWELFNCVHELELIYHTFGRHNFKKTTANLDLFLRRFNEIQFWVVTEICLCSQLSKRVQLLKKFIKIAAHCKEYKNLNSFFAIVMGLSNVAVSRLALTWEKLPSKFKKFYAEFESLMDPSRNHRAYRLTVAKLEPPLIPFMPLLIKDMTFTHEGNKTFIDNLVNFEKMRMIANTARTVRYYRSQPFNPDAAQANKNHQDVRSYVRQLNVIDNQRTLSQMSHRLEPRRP
3',5'-cyclic-AMP phosphodiesterase 4B (Homo sapiens), sequence (Q07343 whole entry, looked up): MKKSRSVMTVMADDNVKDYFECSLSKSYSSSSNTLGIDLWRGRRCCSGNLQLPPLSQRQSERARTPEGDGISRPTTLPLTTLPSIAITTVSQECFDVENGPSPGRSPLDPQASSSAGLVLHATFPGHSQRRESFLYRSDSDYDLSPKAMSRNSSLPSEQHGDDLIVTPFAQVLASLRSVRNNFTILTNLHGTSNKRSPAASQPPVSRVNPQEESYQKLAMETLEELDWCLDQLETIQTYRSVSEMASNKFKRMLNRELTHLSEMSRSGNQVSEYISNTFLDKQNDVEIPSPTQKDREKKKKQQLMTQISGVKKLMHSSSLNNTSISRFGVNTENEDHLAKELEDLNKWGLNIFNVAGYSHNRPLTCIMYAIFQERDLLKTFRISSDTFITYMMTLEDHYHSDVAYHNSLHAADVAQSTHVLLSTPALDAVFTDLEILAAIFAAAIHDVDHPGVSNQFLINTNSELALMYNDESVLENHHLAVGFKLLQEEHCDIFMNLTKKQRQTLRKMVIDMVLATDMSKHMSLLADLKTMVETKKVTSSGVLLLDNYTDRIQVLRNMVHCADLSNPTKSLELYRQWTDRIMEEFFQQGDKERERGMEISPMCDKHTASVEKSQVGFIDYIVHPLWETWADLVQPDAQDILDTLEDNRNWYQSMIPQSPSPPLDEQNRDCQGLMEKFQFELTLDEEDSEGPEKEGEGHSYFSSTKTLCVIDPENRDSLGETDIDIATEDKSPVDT

With `COc1cccc(Nc2ncc3nc(-c4cn(C)c5ccccc45)c(=O)n(C[C@H]4CCCO4)c3n2)c1`, the Potency is > 11.4 µM (inactive) in assay [1], > 9.22 µM (inactive) in assay [5] and > 46 µM (inactive) in assay [6]. Moreover, the activity change, negative = inhibition in [2] was -25.8% (inactive); in assay [3] it was -1.76% (inactive). Also, the activity, negative = inhibition in [4] was 8.32% (inactive). Further, the Potency entry in assay [7], in [8], in assay [9], in assay [10], in assay [12] and in assay [13] was “inactive” throughout. Also, the Potency entry in assay [14] and in [15] was “inactive” throughout. Further, the result in [11] was inactive.
`CS(=O)(=O)Nc1cccc(-c2ccc3ncnc(Nc4ccc(F)cc4)c3c2)c1`: the Potency in [16] is 0.794 µM (active); in assay [5] it was > 46 µM (inactive); in assay [6], > 46 µM (inactive); in assay [17], 7.94 µM (active). In addition, the activity, negative = inhibition in assay [4] is 4.21% (inactive). The Potency result in assay [7] and in assay [18] was “inactive” each time. For the same molecule, the activity change, negative = inhibition in assay [19] was 2.96% (inactive). Moreover, the max response in assay [19] (setting [21]) was -27.4%; in assay [19] (setting [22]), -14.7%. The result in assay [11] was inactive.
On to `COCC(=O)N1CCC2(CCN(Cc3ccc(C#N)cc3)CC2)CC1`, for which the activity change, negative = inhibition is -9.28% (inactive) in assay [2] and 4.27% (inactive) in [19]. Moreover, the activity, negative = inhibition in assay [4] is -0.16% (inactive). The Potency in assay [6] was > 46 µM (inactive). Also, the Potency entry in assay [7] and in [8] was “inactive” throughout. The max response in assay [19] (setting [21]) was found to be 17%; in assay [19] (setting [22]), 24.9%. Further, the result in assay [11] was inactive.
As for `O=C(c1cnccn1)N1CCC2(CC1)CN(c1ccccn1)C2`, the Potency entry in assay [16], in assay [7], in assay [8] and in assay [17] was “inactive” throughout. Besides, the activity change, negative = inhibition is -1.72% (inactive) in [3] and 2.3% (inactive) in assay [19]. For the same molecule, in assay [4], the activity, negative = inhibition was 22.6% (inactive). Also, the Potency is > 46 µM (inactive) in [6] and 3.98 µM (active) in [18]. In addition, the max response in [19] (setting [21]) is -1.81%; in assay [19] (setting [22]), -0.0464%. In addition, the result in [11] was inactive.
Turning to `COC(=O)N1CCC2(CC1)CN(c1ccc(-c3ccccc3)cc1)C2`, the Potency in assay [16] was 1.26 µM (active); in [6], > 46 µM (inactive); in assay [18] it was 3.16 µM (active). In addition, the activity change, negative = inhibition in assay [3] was 15.9% (inactive); in assay [19], 5.19% (inactive). The activity, negative = inhibition in assay [4] was -8.46% (inactive). Also, the Potency result in assay [7], in assay [8] and in [17] was “inactive” throughout. The max response is -7.69% in assay [19] (setting [21]) and 0.422% in assay [19] (setting [22]). Also, in [11], the result was inactive.
Turning to `COc1ccc(Oc2ncc3nc(-c4cc(F)cc(F)c4)c(=O)n(C[C@H]4CCCO4)c3n2)cc1`, the values for the Potency in [1], in [5] and in assay [6] were > 11.4 µM (inactive), > 9.22 µM (inactive) and > 46 µM (inactive), respectively. Also, the activity change, negative = inhibition in assay [2] is -5.29% (inactive); in assay [3], -11.6% (inactive). Further, the activity, negative = inhibition in assay [4] is -0.431% (inactive). The Potency result in [7], in assay [8], in [10], in assay [20], in assay [12] and in assay [13] was “inactive” each time. In addition, the Potency result in [14] and in assay [15] was “inactive” throughout. In assay [11], the outcome was inactive.
Regarding `COc1cc(C)c2c(c1C=O)Oc1c(c(C)c(O)c3c1C(O)OC3=O)OC2=O` (configuration not stated), the Potency in assay [17] is 12.6 µM (active); in [20] it was 56.2 µM (active). For the same molecule, the Potency result in assay [18] was “inactive”. Further, the activity change, negative = inhibition in assay [19] is 4.32% (inactive). Also, the values for the max response in assay [19] (setting [21]) and in assay [19] (setting [22]) were 5.41% and 11.3%, respectively. Moreover, the result in [11] was inactive.
In the case of `CS(=O)(=O)N1CCC2(CC1)CN(C(c1ccccc1)c1ccccc1)C2`, the Potency entry in assay [16], in assay [7], in [8] and in assay [17] was “inactive” in each case. Moreover, the activity change, negative = inhibition in assay [3] is -0.932% (inactive); in [19], -2.92% (inactive). Further, in [4], the activity, negative = inhibition was -5.62% (inactive). Further, in [6], the Potency is > 46 µM (inactive). Further, the max response in [19] (setting [21]) was -5.26%; in [19] (setting [22]), -3.93%. Also, in assay [11], the result was inactive.
